This is an account of results in PubChem BioAssay (EPA / NIEHS).

Where “and” joins values, the source holds several entries; their conditions need not be identical. Equal values may be shown once. Inconclusive results are not listed. A structure can be active in one record and inactive in another. Calls of active or inactive are those of the source. The calls were made as follows: active = hit-call score of the fitted dose curve at least 0.9, where 1 is the maximum; inconclusive = response in the unintended direction; inactive = score below 0.9.

The target of test [1] is Estrogen receptor beta (Homo sapiens) (UniProt Q92731). Nature of the test: OT_ER_ERbERb_0480: Odyssey Thera (OT) 8-hour HEK293T Protein-Complementation Assay for Estrogen Receptor-beta/-beta Homodimer (AID 2283357).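 Also: active means signal gain over DMSO baseline.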 A digest of the protocol: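 Readout: increase in mean fluorescence intensity (nucleus for agonists; nucleus plus cytoplasm for antagonists) relative to DMSO, from a reporter-fragment complementation of human ER-beta LBD homodimer in HEK293T cells dosed 8 hours.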
Estrogen receptor beta (Homo sapiens), sequence (Q92731 whole entry, looked up, the tested form may be a part): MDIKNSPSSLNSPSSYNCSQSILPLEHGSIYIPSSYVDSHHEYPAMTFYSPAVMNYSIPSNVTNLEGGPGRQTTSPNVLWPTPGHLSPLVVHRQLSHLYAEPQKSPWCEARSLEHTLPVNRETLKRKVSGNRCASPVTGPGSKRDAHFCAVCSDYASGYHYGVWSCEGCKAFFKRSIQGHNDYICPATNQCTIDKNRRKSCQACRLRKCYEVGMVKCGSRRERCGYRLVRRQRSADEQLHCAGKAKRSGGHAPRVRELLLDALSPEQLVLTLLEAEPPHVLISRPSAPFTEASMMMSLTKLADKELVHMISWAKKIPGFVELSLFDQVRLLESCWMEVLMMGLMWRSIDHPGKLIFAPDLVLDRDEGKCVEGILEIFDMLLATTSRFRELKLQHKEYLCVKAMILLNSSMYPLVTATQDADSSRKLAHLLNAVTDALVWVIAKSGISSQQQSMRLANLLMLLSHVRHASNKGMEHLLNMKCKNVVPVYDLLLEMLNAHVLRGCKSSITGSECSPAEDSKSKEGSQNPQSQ

For test [2], the target named is human Peroxisome Proliferator-activated Receptor alpha (PPARa), PPARA (gene 5465) (UniProt Q07869). Nature of the test: NVS_NR_hPPARa: NovaScreen (NVS) Nuclear Receptor Binding Assay for human Peroxisome Proliferator-activated Receptor alpha (PPARa) (AID 2283359).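 Also: activity means loss of TR-FRET signal versus DMSO baseline.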 The essentials: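 Cell-free binding assay with extracted human protein, read by TR-FRET 1 h after chemical dosing. Loss of signal relative to DMSO baseline indicates binding. Primary screen used duplicate single concentration (25 uM); actives followed up in concentration series.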
human Peroxisome Proliferator-activated Receptor alpha (PPARa), PPARA (gene 5465), sequence (Q07869 whole entry, looked up): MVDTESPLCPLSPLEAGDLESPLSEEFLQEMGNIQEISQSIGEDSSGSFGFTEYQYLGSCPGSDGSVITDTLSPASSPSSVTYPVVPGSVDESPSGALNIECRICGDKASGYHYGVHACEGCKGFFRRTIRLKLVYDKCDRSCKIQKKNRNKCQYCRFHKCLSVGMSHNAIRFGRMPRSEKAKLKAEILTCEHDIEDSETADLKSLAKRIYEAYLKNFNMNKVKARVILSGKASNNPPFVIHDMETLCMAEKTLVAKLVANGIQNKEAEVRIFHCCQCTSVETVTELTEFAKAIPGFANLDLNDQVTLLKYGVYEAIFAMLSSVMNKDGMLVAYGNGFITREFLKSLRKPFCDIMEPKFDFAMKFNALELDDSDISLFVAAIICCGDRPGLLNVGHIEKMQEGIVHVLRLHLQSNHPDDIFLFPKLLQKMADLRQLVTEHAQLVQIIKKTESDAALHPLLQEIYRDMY

Test [3] deals with guinea pig Sigma Receptor, Non-selective Binding, SIGMAR1 (gene 100135589) (UniProt Q60492). In words: NVS_OR_gSIGMA_NonSelective: NovaScreen (NVS) Nuclear Receptor Binding Assay for guinea pig Sigma Receptor, Non-selective Binding (AID 2283367). A digest of the protocol:
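Guinea pig brain membranes, cell-free radioligand binding; read 1 h after dosing by filter-based scintillation counting. Loss of signal vs DMSO baseline taken as displacement. Primary screen single concentration 25 uM in duplicate; actives retested in concentration series.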

The subject of test [4] is guinea pig Dopamine Transporter (DAT), gene 100714898. In words: NVS_TR_gDAT: NovaScreen (NVS) Transporter Assay for guinea pig Dopamine Transporter (DAT) (AID 2283369).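 Also: active compounds lower bound radioligand signal relative to DMSO.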 The essentials: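 Guinea pig striatal membranes, cell-free radioligand binding with filter-based scintillation counting, read 2 h after dosing. Loss of signal versus DMSO baseline; single-concentration primary (25 uM) then concentration-response up to 50 uM.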

For test [5], the target named is Peroxisome proliferator-activated receptor gamma (Homo sapiens) (UniProt P37231). In words: NVS_NR_hPPARg: NovaScreen (NVS) Nuclear Receptor Binding Assay for human Peroxisome Proliferator-activated Receptor gamma (PPARg) (AID 2283370). A digest of the protocol: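 Cell-free fluorescence polarization binding to human PPARg protein, read 2 h after dosing. Primary screen in duplicate at 25 uM, actives followed in concentration series; loss of signal relative to DMSO scored.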
Peroxisome proliferator-activated receptor gamma (Homo sapiens), sequence (P37231 whole entry, looked up): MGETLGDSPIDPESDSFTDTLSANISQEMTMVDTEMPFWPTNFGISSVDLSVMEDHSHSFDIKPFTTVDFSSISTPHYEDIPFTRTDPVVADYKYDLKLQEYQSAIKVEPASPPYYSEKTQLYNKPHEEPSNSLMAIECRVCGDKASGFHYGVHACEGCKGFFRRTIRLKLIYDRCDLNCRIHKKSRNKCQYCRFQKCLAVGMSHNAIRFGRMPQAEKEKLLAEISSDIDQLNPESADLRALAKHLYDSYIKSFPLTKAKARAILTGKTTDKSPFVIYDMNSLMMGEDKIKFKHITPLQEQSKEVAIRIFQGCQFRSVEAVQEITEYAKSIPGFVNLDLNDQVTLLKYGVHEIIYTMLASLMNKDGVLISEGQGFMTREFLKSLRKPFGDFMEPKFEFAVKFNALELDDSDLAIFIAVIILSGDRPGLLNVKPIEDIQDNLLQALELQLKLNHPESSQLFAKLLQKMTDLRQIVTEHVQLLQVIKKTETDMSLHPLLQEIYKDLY

The test system of test [6] is rat Norepinephrine Transporter (NET), gene 83511. In words: NVS_TR_rNET: NovaScreen (NVS) Transporter Assay for rat Norepinephrine Transporter (NET) (AID 2283373). A digest of the protocol:
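Rat forebrain membranes; radioligand binding measured by filter-based scintillation counting 1 hour after dosing. Loss of specific binding versus DMSO baseline scored; primary screen in duplicate at 25 uM, actives followed up in concentration series.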

Test [7] has as its target Estrogen receptor beta (Homo sapiens) (UniProt Q92731). Nature of the test: OT_ER_ERbERb_1440: Odyssey Thera (OT) 24-hour HEK293T Protein-Complementation Assay for Estrogen Receptor-beta/-beta Homodimer (AID 2283380).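 Also: scored as signal increase over DMSO baseline for both agonists and antagonists.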 A digest of the protocol: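 HEK293T cells stably expressing human ER-beta LBD (aa 310-547) PCA homodimer pair, dosed 24 h; formaldehyde-fixed, Draq5-stained. Readout: increase in nuclear (agonist) or nuclear plus cytoplasmic (antagonist) fluorescence intensity versus DMSO, gain-of-signal fitting.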

Test [8] deals with Estrogen receptor (Homo sapiens) + Estrogen receptor beta (Homo sapiens) (UniProt P03372+Q92731). In words: OT_ER_ERaERb_1440: Odyssey Thera (OT) 24-hour HEK293T Protein-Complementation Assay for Estrogen Receptor-alpha/-beta Homodimer (AID 2283356).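 Also: heteromer of ER alpha and ER beta binding domains; hits raise reporter fluorescence and both agonists and antagonists give an increase.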 The essentials: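 HEK293T stably expressing a PCA of ER alpha LBD (aa 310-547) and ER beta LBD (aa 263-489). After 24 h compound exposure, mean fluorescence intensity in nucleus (agonists) or nucleus and cytoplasm (antagonists) measured by laser scanning cytometry versus vehicle.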
Estrogen receptor (Homo sapiens) + Estrogen receptor beta (Homo sapiens), sequence (P03372 whole entry, looked up, the tested form may be a part): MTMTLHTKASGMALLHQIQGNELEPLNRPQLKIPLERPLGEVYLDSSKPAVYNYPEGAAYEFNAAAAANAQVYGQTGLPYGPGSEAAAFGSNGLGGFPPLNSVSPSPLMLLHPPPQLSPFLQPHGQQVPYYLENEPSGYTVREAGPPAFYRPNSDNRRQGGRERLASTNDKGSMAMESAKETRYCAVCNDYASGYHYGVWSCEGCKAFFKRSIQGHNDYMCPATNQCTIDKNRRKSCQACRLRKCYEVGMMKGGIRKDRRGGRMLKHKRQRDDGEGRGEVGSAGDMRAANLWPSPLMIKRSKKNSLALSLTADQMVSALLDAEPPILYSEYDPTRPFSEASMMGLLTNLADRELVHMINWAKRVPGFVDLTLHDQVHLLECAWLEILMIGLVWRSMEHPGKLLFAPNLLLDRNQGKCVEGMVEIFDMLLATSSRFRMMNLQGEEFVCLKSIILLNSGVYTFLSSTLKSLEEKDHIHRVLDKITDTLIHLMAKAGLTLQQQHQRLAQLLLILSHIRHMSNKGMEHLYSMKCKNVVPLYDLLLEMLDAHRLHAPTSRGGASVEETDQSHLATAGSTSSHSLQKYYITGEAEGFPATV
Estrogen receptor (Homo sapiens) + Estrogen receptor beta (Homo sapiens), sequence (Q92731 whole entry, looked up, the tested form may be a part): as the sequence (Q92731 whole entry, looked up, the tested form may be a part) above

Test [9] addresses human Serotonin Transporter (SERT), SLC6A4 (gene 6532) (UniProt P31645). Nature of the test: NVS_TR_hSERT: NovaScreen (NVS) Transporter Assay for human Serotonin Transporter (SERT) (AID 2283372). A digest of the protocol:
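Radioligand binding to native SERT in human platelet membranes, read by filter-based scintillation counting 1 h after dosing. Primary screen in duplicate at 25 uM; actives followed up in concentration series; loss of signal versus DMSO baseline.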

Test [10] addresses rat Serotonin Transporter (SERT), Slc6a4 (gene 25553) (UniProt P31652). Nature of the test: NVS_TR_rSERT: NovaScreen (NVS) Transporter Assay for rat Serotonin Transporter (SERT) (AID 2283375). The essentials: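 Rat forebrain membranes; radioligand displacement at SERT read by filter-based scintillation counting, 1 h after dosing. Screened in duplicate at 25 uM, actives then run in concentration series; loss of signal versus DMSO baseline.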

Test [11] has as its target Retinoic acid receptor alpha (Homo sapiens) (UniProt P10276). Nature of the test: NVS_NR_hRAR_Antagonist: NovaScreen (NVS) Nuclear Receptor Binding Assay for human Retinoic Acid Alpha Receptor Antagonism (RAR) (AID 2283358). The essentials:
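Cell-free TR-FRET binding assay on extracted receptor protein, run in antagonist mode; signal read 2 hours after chemical dosing. Loss of signal was fitted relative to DMSO baseline. Screened at 25 uM in duplicate, actives followed up in concentration series.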

Test [12] concerns the target PGR (gene 5241) (UniProt P06401). Nature of the test: NVS_NR_hPR: NovaScreen (NVS) Nuclear Receptor Binding Assay for human Progestron Receptor (PR) (AID 2283360).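 Also: active means loss of bound radioligand signal versus DMSO baseline.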 A digest of the protocol: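 Competitive displacement of a labelled radioligand from T47D-derived receptor protein is measured in a cell-free format. Initial testing uses 25 uM in duplicate, with positive and negative controls on every plate.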

Test [13] deals with human Norepinephrine Transporter (NET), SLC6A2 (gene 6530) (UniProt P23975). In words: NVS_TR_hNET: NovaScreen (NVS) Transporter Assay for human Norepinephrine Transporter (NET) (AID 2283377).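 Also: cell-free membrane protein extracted from CHO cells expressing human NET.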 The essentials:
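Radioligand binding to human NET in cell-free CHO-derived protein preparations, read by filter-based scintillation counting 1 hour after dosing. Loss of signal versus DMSO baseline indicated displacement; primary screening in duplicate at 25 uM, actives then titrated.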

Test [14] deals with mouse Estrogen Receptor alpha (Era), Esr1 (gene 13982) (UniProt P19785). Nature of the test: NVS_NR_mERa: NovaScreen (NVS) Nuclear Receptor Binding Assay for mouse Estrogen Receptor alpha (Era) (AID 2283378).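 Also: hit means loss of bound radioligand signal relative to DMSO.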 A digest of the protocol:
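Cell-free radioligand competitive displacement binding, read by filter-based scintillation counting 18 h after dosing. Primary screen run in duplicate at 25 uM, actives retested in concentration series; loss of signal versus DMSO.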

For test [15], the target named is Agonist Androgen Response Element (ARE), AR (gene 367) (UniProt P10275). In words: OT_AR_ARELUC_AG_1440: Odyssey Thera (OT) 24-hour CHO-K1 Luciferase Assay for Agonist Androgen Response Element (ARE) (AID 2283379). A digest of the protocol: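 Seed CHO-K1 cells; dose compounds for 24 h; add D-luciferin plus ATP in PBS; read luminescence. Signal increase relative to vehicle defines agonist activity, with at least 3 replicate wells per sample.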

The target in test [16] is rat Androgen Receptor (AR), Ar (gene 24208) (UniProt P15207). In words: NVS_NR_rAR: NovaScreen (NVS) Nuclear Receptor Binding Assay for rat Androgen Receptor (AR) (AID 2283366). The essentials:
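Cell-free radioligand binding on extracts of prostate from testosterone-pretreated rats, read by filter-based scintillation counting 18 h after dosing. Loss of bound signal fitted positively versus DMSO; primary screen in duplicate at 25 uM, actives followed up in concentration series.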

The target in test [17] is human Adenosine Transporter (Adot), SLC29A1 (gene 2030) (UniProt Q99808). Nature of the test: NVS_TR_hAdoT: NovaScreen (NVS) Transporter Assay for human Adenosine Transporter (Adot) (AID 2283368). The essentials: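 U937-derived membranes, cell-free radioligand binding, filter scintillation 1 h after dosing. 25 uM duplicate screen; hits (e.g. 30% inhibition) run in concentration-response up to 50 uM; loss of signal versus DMSO.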

The target in test [18] is Retinoic acid receptor alpha (Homo sapiens) (UniProt P10276). In words: NVS_NR_hRARa_Agonist: NovaScreen (NVS) Nuclear Receptor Binding Assay for human Retinoic Acid Alpha Receptor Agonism (RAR) (AID 2283361). The essentials:
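Cell-free TR-FRET binding read-out with extracted human RARα protein, read 2 h after compound addition. Gain of signal scored against DMSO baseline. Primary screen at a single 25 uM in duplicate; actives then retested in concentration series.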

In test [19] the target is Nuclear receptor subfamily 1 group I member 2 (Homo sapiens) (UniProt O75469). Nature of the test: NVS_NR_hPXR: NovaScreen (NVS) Nuclear Receptor Binding Assay for human Pregnane X Receptor (PXR) (AID 2283365).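 Also: a drop in FRET signal versus DMSO baseline means the compound binds.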 The essentials: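 Cell-free TR-FRET binding assay with extracted human PXR protein, read 2 h after dosing. Primary screen run in duplicate at 25 uM, actives followed in concentration series; loss of signal fitted against DMSO baseline.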

mouse Estrogen Receptor alpha (Era), Esr1 (gene 13982), sequence (P19785 whole entry, looked up): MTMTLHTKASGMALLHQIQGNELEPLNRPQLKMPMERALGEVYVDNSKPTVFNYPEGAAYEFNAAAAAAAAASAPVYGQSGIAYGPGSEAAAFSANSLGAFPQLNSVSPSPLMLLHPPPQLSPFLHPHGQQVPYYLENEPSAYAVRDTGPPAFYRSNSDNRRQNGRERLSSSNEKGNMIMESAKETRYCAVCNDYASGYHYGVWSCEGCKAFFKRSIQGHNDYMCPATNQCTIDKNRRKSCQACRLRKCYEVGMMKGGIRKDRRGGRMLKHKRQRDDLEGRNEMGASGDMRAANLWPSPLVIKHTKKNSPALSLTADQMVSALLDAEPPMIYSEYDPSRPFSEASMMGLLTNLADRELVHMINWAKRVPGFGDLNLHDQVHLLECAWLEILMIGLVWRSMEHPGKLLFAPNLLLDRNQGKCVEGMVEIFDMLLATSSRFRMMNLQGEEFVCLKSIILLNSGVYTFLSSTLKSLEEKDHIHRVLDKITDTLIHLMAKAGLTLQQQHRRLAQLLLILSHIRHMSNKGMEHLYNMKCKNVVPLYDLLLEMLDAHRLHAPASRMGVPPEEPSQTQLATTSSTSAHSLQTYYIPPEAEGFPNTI
PGR (gene 5241), sequence (P06401 whole entry, looked up): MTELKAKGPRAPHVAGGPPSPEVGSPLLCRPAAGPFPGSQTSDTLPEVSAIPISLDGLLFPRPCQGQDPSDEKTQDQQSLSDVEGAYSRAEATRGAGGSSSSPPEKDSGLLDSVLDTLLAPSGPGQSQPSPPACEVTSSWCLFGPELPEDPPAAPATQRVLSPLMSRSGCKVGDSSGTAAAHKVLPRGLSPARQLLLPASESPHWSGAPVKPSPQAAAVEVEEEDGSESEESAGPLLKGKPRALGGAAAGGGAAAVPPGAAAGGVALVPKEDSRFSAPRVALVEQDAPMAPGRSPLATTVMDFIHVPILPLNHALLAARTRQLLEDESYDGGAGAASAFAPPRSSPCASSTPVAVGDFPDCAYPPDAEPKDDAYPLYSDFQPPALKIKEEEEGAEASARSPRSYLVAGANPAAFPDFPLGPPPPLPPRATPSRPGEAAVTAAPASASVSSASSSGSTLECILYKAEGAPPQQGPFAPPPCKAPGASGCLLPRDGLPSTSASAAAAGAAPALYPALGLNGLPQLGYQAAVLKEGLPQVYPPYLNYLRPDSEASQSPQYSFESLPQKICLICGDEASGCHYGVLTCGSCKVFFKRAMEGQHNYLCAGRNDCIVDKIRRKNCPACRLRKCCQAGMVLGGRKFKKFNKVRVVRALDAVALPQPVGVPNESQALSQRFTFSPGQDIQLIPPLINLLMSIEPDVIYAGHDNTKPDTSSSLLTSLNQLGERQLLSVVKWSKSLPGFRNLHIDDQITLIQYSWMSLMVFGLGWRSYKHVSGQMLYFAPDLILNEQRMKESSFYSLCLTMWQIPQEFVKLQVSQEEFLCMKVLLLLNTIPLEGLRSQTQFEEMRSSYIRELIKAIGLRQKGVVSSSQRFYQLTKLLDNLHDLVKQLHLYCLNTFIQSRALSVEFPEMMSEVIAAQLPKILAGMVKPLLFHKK
Retinoic acid receptor alpha (Homo sapiens), sequence (P10276 whole entry, looked up): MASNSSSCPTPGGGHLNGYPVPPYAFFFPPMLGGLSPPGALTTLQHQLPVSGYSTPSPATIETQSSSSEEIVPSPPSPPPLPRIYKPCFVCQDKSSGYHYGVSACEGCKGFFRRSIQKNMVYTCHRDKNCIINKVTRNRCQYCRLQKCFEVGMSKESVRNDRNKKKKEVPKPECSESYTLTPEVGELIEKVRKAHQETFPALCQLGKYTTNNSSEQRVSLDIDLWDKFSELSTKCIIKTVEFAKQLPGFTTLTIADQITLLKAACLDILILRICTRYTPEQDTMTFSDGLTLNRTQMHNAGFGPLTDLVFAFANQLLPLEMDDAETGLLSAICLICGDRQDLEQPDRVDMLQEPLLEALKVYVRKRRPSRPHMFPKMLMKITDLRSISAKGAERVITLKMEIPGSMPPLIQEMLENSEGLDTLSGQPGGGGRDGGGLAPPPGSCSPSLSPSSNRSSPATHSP
guinea pig Sigma Receptor, Non-selective Binding, SIGMAR1 (gene 100135589), sequence (Q60492 whole entry, looked up): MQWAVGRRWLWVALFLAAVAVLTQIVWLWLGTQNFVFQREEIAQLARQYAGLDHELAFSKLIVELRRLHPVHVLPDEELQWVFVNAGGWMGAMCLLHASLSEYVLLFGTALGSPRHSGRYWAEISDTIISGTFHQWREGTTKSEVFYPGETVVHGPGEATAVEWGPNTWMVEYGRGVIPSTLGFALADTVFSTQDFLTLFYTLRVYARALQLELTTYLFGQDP

For orientation: AC50 means the concentration at which the activity in the assay is half-maximal. On to `C=CCOC(Cn1ccnc1)c1ccc(Cl)cc1Cl` (stereo not drawn), for which the molecule was called inactive in test [1], in test [2] and in test [5]. The AC50 is 4.62 µM (active) in test [3], 14.3 µM (active) in test [4], 11.9 µM (active) in test [6] and 60.6 µM (active) in test [7].

With `COc1c(Cl)ccc(Cl)c1C(=O)O`, the result in test [8], in [1], in test [9], in test [10] and in test [7] was inactive.

In the case of `CCCN(CCC)c1c([N+](=O)[O-])cc(C(F)(F)F)c(N)c1[N+](=O)[O-]`, the result in [8], in test [1], in test [11], in test [5] and in [7] was inactive.

Consider `c1ccc(Nc2ccccc2)cc1`, for which the AC50 in test [1] is 50.8 µM (active); in test [13], 3.18 µM (active). Also, the molecule was called inactive in [12], in test [5] and in test [7].

For the molecule `CCOC(=O)c1ccc(O)cc1`, the AC50 in test [8] is 32.2 µM (active) and 26.9 µM (active) and 26.8 µM (active); in test [1], 27.8 µM (active) and 33.1 µM (active) and 31.7 µM (active); in test [7] it was 28.6 µM (active) and 25.9 µM (active) and 32.9 µM (active). Besides, the outcome in test [8], in test [1], in test [2], in [10], in test [14] and in test [7] was inactive.

As to `CCCCCOC(=O)COc1cc(N2C(=O)C3=C(CCCC3)C2=O)c(F)cc1Cl`, the result in test [8], in test [11] and in [7] was inactive.

Consider `Cc1nn(C)c(Oc2ccccc2)c1C=NOCc1ccc(C(=O)OC(C)(C)C)cc1`, for which the outcome in test [8], in test [1], in test [12], in [4], in test [15] and in test [7] was inactive.

`CCCCOCCOCCOCc1cc2c(cc1CCC)OCO2`: the molecule was classed as inactive in test [1], in [12], in test [16], in [5], in test [15] and in [7].

As to `O=C(Nc1ccc([N+](=O)[O-])cc1Cl)c1cc(Cl)ccc1O`, the result in [8], in test [1], in test [5] and in test [7] was inactive.

Consider `CC(=O)[C@H]1CC[C@H]2[C@@H]3CCC4=CC(=O)CC[C@]4(C)[C@H]3CC[C@]12C`, for which the result in [8], in test [1], in test [4], in [5], in [14] and in test [7] was inactive. For the same molecule, the AC50 in test [3] is 1.16 µM (active); in test [17] it was 6.22 µM (active); in test [5], 4.07 µM (active); in [14], 17.4 µM (active).

Take `C[C@]12C[C@H](O)[C@H]3[C@@H](CCC4=CC(=O)CC[C@@]43C)[C@@H]1CC[C@@H]2C(=O)CO`: the outcome in test [8], in test [1], in test [18], in [19], in [14] and in [7] was inactive. Also, the AC50 in [12] was 0.403 µM (active); in test [3], 25 µM (active).
